DT40 TDP1 no CPT: qHTS for Inhibitors of human tyrosyl-DNA phosphodiesterase 1 (TDP1): qHTS in cells in absence of CPT | DT40 Tdp1-/- hTDP1 cells, no CPT, ATP luminescence, 48 h | Potency, µM (doses to about 46.2 µM), inactives show at the highest dose activity change, negative = growth inhibition, actives largely listed as inhibitors | 420,000 compounds, 15% hits | AID 686978, 2013; note: potency is the fitted concentration of half-maximal effect; nearly all actives have a fitted effect of over 55% in size
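Cells were dispensed at 400 per well, compounds added by pin tool, plates incubated ≥48 hr at 37 °C, then CellTiter-Glo added for 30 min at room temperature before luminescence reading. Line: DT40 Tdp1-/- complemented with hTDP1; camptothecin omitted.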
IL-1B inflam inh: blocks inflammasome-driven IL-1 beta release. THP-1 LPS/ATP IL-1B secretion, AlphaLISA, 16 h; stronger effect = lower value. activity change, % at 57.5 µM. 360,000 compounds, 4.7% hits. AID 743279; in the data active = activity change below about -50%; inconclusive = mostly about -30% to -49%
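Secreted IL-1B measured by AlphaLISA bead assay after 16 h compound exposure of THP-1 cells; compounds (final up to 57.5 uM) added 1 h before LPS (250 ng/mL) and ATP (1.25 mM) stimulation; lower signal means less secretion.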
HT1080NT lethal: kills 2HG-producing HT-1080-NT fibrosarcoma cells | Potency, µM (series often up to 46.1 µM), without a hit: top-dose activity, negative = less viability, usual class: cytotoxic | 360,000 compounds, 1.6% hits | AID 686970 | HT-1080-NT fibrosarcoma viability, CellTiter-Glo ATP luminescence, 48 h;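 note: NT is the 2HG producing partner of a matched IDH1 knockdown line; potency is the fitted concentration of half-maximal effect; 0% = DMSO-treated cells and -100% = media-only wells without cells; nearly all actives have a fitted effect of over 55% in size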
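Compounds were tested in concentration-response format on HT-1080-NT cells for 48 hours at 37 degrees C. Cell viability came from CellTiter-Glo luminescence; curves were classified by r2, response magnitude and activity.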
HT1080 IDH1KD tx: HT-1080 IDH1 knockdown cell toxicity (counter line) | HT-1080 IDH1 knockdown viability, ATP luminescence, 48 h | Potency, µM (series often up to 46.1 µM), inactives show top-dose activity, negative = toxicity, actives largely listed as cytotoxic | 360,000 compounds, 2% hits | AID 686971;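 note: potency is the fitted concentration of half-maximal effect; 0% = DMSO wells and -100% = cell-free medium wells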
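In this qHTS, HT-1080 cells depleted of IDH1 are exposed for 48 h at 37 °C to compound titrations. Toxicity is scored from CellTiter-Glo luminescence, with DMSO as full viability and medium alone as none.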
TDP1 cell CPT: growth inhibition of DT40 Tdp1-/-;hTDP1 cells with camptothecin (screen for TDP1 inhibitors); 420,000 compounds, 12% hits; chicken DT40 Tdp1-/-;hTDP1 cells + 20 nM CPT, ATP luminescence, 48 h; AID 686979; Potency, µM (highest dose often 46.2 µM), inactives show top-dose activity change, negative = growth inhibition, most hits filed as inhibitors; note: potency is the fitted concentration of half-maximal effect; nearly all actives have a fitted effect of over 55% in size
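Cell growth measured by CellTiter-Glo luminescence after a minimum 48 h, 37 C compound exposure with 20 nM CPT in Tdp1-knockout DT40 cells stably expressing hTDP1, seeded 400/well; qHTS titration format.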
Numbers without * were called inactive; ? = inconclusive; . = not tested or not shown; ! = not confirmed by another sample; [ ] = dose if it differs, or a comment. Compounds with a hit are over-represented: about 19% of the library has one in this group of screens. Unless noted, calls come from the whole dose curve; as a rule, active = well fitted curve in the direction sought with a large enough effect; inconclusive = small, poorly fitted or top-dose-only effect, or another doubt; inactive = no such curve, though single readings can be large; an effect the other way counts as inactive or inconclusive. Unless noted, % is set by controls: 0 for no effect and ±100 for the full control effect.

SMILES | DT40 TDP1 no CPT | IL-1B inflam inh | HT1080NT lethal | HT1080 IDH1KD tx | TDP1 cell CPT
CCOc1ccc(CNC(=O)c2ccc(Sc3ccc(C)cc3)c(NC(C)=O)c2)cc1 | 20.6µM* | -3.7 | 2.5% | -9.9% | ?
N#CCOC(=O)/C=C/c1ccc2c(c1)OCO2 | -16.1% | -6.4 | 16.5% | 1.2% | -7.1%
CC(C)NC(=O)CSCc1c(F)cccc1Cl | 15.7% | 0.5 | 1.4% | 1.0% | -0.6%
COc1ccc(N2CCN(S(=O)(=O)c3ccc(-c4ccno4)cc3OC)CC2)cc1 | -26.6% | . | . | . | -11.0%
CCOC(=O)CC(=O)NC1(Cc2ccc(O)cc2)CCCCC1 | 2.7% | 21.5 | 7.3% | 5.8% | 1.2%
Cn1c(=O)n(C)c2cc(S(=O)(=O)N3CCOCC3)ccc21 | -18.6% | 3.2 | 3.2% | 8.9% | 5.4%
C/C=C/c1ccc(OCCOCCNCc2ccccc2)c(OC)c1 | 18.4µM* | ? | ? | -29.5% | ?
COc1ccc(S(=O)(=O)Nc2cc3c4c(c2)CCN4C(=O)CC3)cc1 | 1.0% | 29.7 | -14.8% | -17.9% | -18.1%
CCOC(=O)C1(C)CCCN(C(=O)c2ccccc2F)C1 (centres undefined) | -12.5% | -15.4 | 22.0% | 13.2% | -15.8%
Cc1sc2ccccc2[n+]1CCc1ccccc1 | 3.16µM* | . | . | . | 6.31µM*
O=C(c1cc(N2CCOCC2)c(F)cc1[N+](=O)[O-])N1CCOCC1 | -4.9% | -1.1 | -1.3% | -4.6% | 4.9%
CNS(=O)(=O)c1cn(CC(=O)Nc2ccc(C(C)=O)cc2)cc1S(=O)(=O)NC | 0.4% | . | . | . | -6.6%
O=S(=O)(c1cnc[nH]1)N1CCc2ccccc21 | 23.1µM* | 17.9 | -0.2% | 0.7% | ?
Cc1ccc(NS(=O)(=O)c2ccc(Cl)c(C(=O)Nc3ccccc3-c3nc4ccccc4[nH]3)c2)cc1C | 8.2µM* | -12.8 | 6.51µM* | 8.2µM* | 7.31µM*
CCOC(=O)c1ccc(Nc2cc(C)nc(-c3ccccc3)n2)cc1 | 5.17µM* | 39.9 | 16.4µM* | 18.4µM* | 4.61µM*
CCOc1ccc(C(=O)c2cn(CC(=O)Nc3ccc4c(c3)OCO4)c3ccc(OCC)cc3c2=O)cc1 | 3.26µM* | . | . | . | ?
CN1CCN(NC(=O)c2cn(-c3ccccc3)nc2-c2cccs2)CC1 | -0.1% | -3.2 | 1.0% | 2.6% | -3.2%
Cc1ccc(S(=O)(=O)Nc2cccc(C(=O)NCC(c3ccco3)N(C)C)c2)cc1F (centres undefined) | 20.6µM* | -8.3 | 6.7% | 4.4% | ?
C[C@@H]1CCCCO[C@H](CN(C)Cc2ccc(C(=O)O)cc2)[C@@H](C)CN([C@H](C)CO)C(=O)c2cc(NC(=O)CCC(F)(F)F)ccc2O1 | -28.4% | 33.5 | 2.1% | 6.6% | -11.6%
COc1ccc(C2CC(c3c(-c4ccccc4)c4cc(Cl)ccc4[nH]c3=O)=NN2C(=O)CCC(=O)O)cc1 (centres undefined) | 0.6% | -5.2 | -26.9% | ? | 0.7%
Cc1cccc(NC(=O)c2cc(NC(=O)c3ccco3)ccc2Cl)n1 | -29.0% | -0.3 | -12.5% | -2.4% | -14.6%
O=C(CCSc1ccc(Cl)cc1)c1ccco1 | 2.06µM* | -96.3* | -0.2% | 0.2% | 2.06µM*
Cc1ccc(N(CC(=O)NCc2ccccc2)C(=O)CCC(=O)Nc2ccccn2)cc1C | -23.8% | -11.1 | -15.6% | -1.8% | 7.6%
CCOC(=O)c1sc(NC(=O)c2ccc(S(=O)(=O)N3CCCCCC3)cc2)nc1-c1ccccc1 | 1.03µM* | 9.8 | -4.6% | 7.6% | ?
CCN1C(=O)[C@@H]2[C@@H](c3ccc(SC4CCCCC4)c(OC)c3)N3CCCC[C@@]3(C(=O)OC)[C@@H]2C1=O | ? | ? | -12.6% | ? | 20.6µM*
SMILES | DT40 TDP1 no CPT | IL-1B inflam inh | HT1080NT lethal | HT1080 IDH1KD tx | TDP1 cell CPT
CCc1ccccc1-n1c(SCC(=O)N2CCCC2)nnc1-c1ccccn1 | 20µM* | -9.6 | 10.0% | 10.3% | ?
COc1cccc(/C=N/NC(=O)CNC(=O)COc2ccccc2)c1O | 7.31µM* | 180.4 | ? | ? | 6.51µM*
Cc1cc(C)c(O)c(-c2cc(C(=O)NCc3ccccc3)[nH]n2)c1 | ? | ? | ? | ? | 18.4µM*
Cc1cccc(C)c1NC(=O)CNC(=O)c1ccc(N2CCCC2=O)cc1 | 4.6% | -7.4 | 8.7% | 3.8% | 12.5%
O=C(NC1=NN(c2ccccc2)CC1)Nc1ccccc1F | ? | -6.4 | -2.3% | 3.5% | ?
C/C(=N/Nc1ncc(Br)cn1)c1ccc([N+](=O)[O-])cc1 | -6.7% | -25.4 | 9.5% | 9.3% | -14.3%
C=CCn1c(C)cc(-c2csc(NC(=O)C3CCN(c4ncnc5sc(C)c(C)c45)CC3)n2)c1C | 20.6µM* | 0.0 | -4.9% | 1.3% | ?
Cc1ccc(-n2cc(CNCC3CC(=O)N(C4CC4)C3)c(-c3cccc(C)c3)n2)cc1 (centres undefined) | 14.6µM* | -63.9* | 0.0% | -2.3% | 11.6µM*
CC1=C(/C=C/C(C)=C\C=C\C(C)=C\C(=O)O)C(C)(C)CCC1 | 25.9µM*! | . | . | . | -13.5%[4.12 µM]
CC(C)c1ccc(NC(=O)C(=O)C2C(=O)Nc3ccccc32)cc1 (centres undefined) | 14.6µM* | 21.4 | -0.3% | -0.9% | 20.6µM*
CCOc1cccc(C(=O)NC(=S)Nc2ccccc2)c1 | ? | 13.7 | 2.9% | 2.6% | ?
Cc1cccc(NC(=O)C2CCN(c3nnc(C)c4c(C)n(-c5ccccc5)nc34)CC2)c1C | 14.0% | . | . | . | -16.4%
O=c1cc(CSc2nc(NCc3ccc(Cl)cc3)c3ccccc3n2)nc2ccc(Cl)cn12 | -13.2% | 23.0 | -3.4% | 17.3% | 2.1%
Cc1ccc2nc(SCc3nc(-c4ccccc4C)no3)[nH]c2c1 | 13µM* | . | . | . | 18.4µM*
COc1cccc(C(=O)N(Cc2cc3ccc(C)cc3nc2N(C)C)C2CC2)c1OC | -97.5% | . | . | . | -26.5%[9.04 µM]
Nc1nc(-c2ccc3ccccc3c2)cs1 | -28.8% | -67.5* | 1.4% | -25.2% | 6.8%
O=C(CN1CCCN(S(=O)(=O)c2ccc(Br)s2)CC1)Nc1ccc(Cl)cc1 | ? | -75.9* | ? | 17.8µM* | ?
CCOC(=O)c1cc(-c2cccc([N+](=O)[O-])c2)nc2[nH]c(=O)[nH]c(=O)c12 | 23.1µM* | -25.0 | -2.5% | -1.9% | -17.8%
Cc1ccc2cc3cc(C(=O)N4CCN(c5ccccc5)CC4)oc3nc2c1 | ? | . | . | . | -3.0%
